From PubChem BioAssay
Records with an inconclusive call do not appear. For part of these data: Results with a measured potency or affinity are listed apart. Active and inactive are the calls of the source. Unless noted, how the calls were made is not given here.

Assays:
[1] = test system: Aerobactin synthetase IucA (Klebsiella pneumoniae hvKP1); assay: IucA enzyme inhibition, primary screen, biochemical, Spectrum library (AID 1346200); conditions: malachite green pyrophosphate, A620, at 8 µM, stronger effect = lower value;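 further: 100% = wells without compound and 0% = wells lacking enzyme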
[2] = test system: Aerobactin synthetase IucA (Klebsiella pneumoniae, hypervirulent); assay: biochemical IucA inhibition screen of LOPAC library by absorbance (AID 1346212); conditions: IucA enzyme assay, absorbance (OD) readout; stronger effect = lower value;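 tested at 8 µM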;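 further: 100% = no compound wells and 0% = no enzyme wells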
[3] = blockers of polyQ-driven CASP3 activation – cell-based (AID 1583); conditions: polyglutamine-induced caspase-3 activation, cell assay; stronger effect = higher value;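 tested at 10 µM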
[4] = yeast 75Q aggregation reduction – 75Q-TubU reporter (AID 1593); conditions: Yeast 75Q polyglutamine aggregation reporter
[5] = restoration of touch response, mutant HTT neurons – whole organism, C. elegans mechanosensory neurons, N-terminal huntingtin (AID 1599); conditions: C. elegans polyQ-huntingtin mechanosensory neurons, stronger effect = higher value
[6] = blockers of cytochrome c efflux from mitochondria – biochemical, purified mitochondria (AID 1603); conditions: stronger effect = lower value;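 further: mouse liver mitochondria challenged with calcium chloride; signal normalized to the plate average as 100%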
[7] = polyglutamine aggregate formation blockers (AID 1604); conditions: polyglutamine-induced protein aggregation inhibition assay; stronger effect = higher value; tested at 2.5 µM
[8] = glutamate transport activators, MN-1 cells, MN-1 cell line (AID 1612); conditions: MN-1 motor neuron cells, stronger effect = higher value;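 further: tested at 1 µM final; 0% = mean of DMSO vehicle wells on each plate; positive means more glutamate uptake than control and negative means less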
[9] = GFP-Q80 aggregate reduction, neuronal-like cells, cell-based, NGF-treated PC12, GFPQ80 (AID 1614); conditions: PC12 NGF-treated GFP-polyQ80 inclusion reduction;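 further: lower means fewer inclusions and 0 means no inclusions at all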
[10] = 75Q-TubH aggregate inhibition, S. cerevisiae, yeast (AID 1616); conditions: S. cerevisiae 75Q-TubH polyglutamine aggregation suppression; stronger effect = higher value
[11] = viability loss with induced miR-34 in A549 – imaging, A549 dox-inducible miR-34, nuclei and caspase counts, primary screen (AID 1347080;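 active means compounds whose cell count with miR-34 switched on is under 0.7 times the count with it off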); conditions: A549 miR-34 inducible, Hoechst nuclei count, 48 h
[12] = compounds altering circadian rhythm period length – cell-based, LOPAC library, luminescence reporter (AID 2774); conditions: circadian reporter cells, at 7 µM, actives lie on both sides;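 further: values are relative to mean of DMSO wells on each plate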
[13] = test system: Hepatitis C virus NS3 helicase; assay: blockers of NS3h binding to ssDNA – biochemical, fluorescence polarization, LOPAC1280 library, primary screen (AID 687035; in the data active means inhibition above about 37%); conditions: Purified HCV NS3 helicase, Cy5-dT15 ssDNA binding fluorescence polarization; stronger effect = higher value; concentration not given here
[14] = compounds altering Cy5-DNA-NS3h complex signal – biochemical, LOPAC1280, artefact control for HCV NS3 helicase inhibitor project (AID 687037); conditions: Cy5-DNA-NS3h complex fluorescence interference counterscreen
[15] = galactose survival enhancers in mitochondrial complex I cybrids – cell-based, galactose medium, ATP luminescence, primary screen (AID 1645843;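 active means z-score of at least 1.8 in each of two replicates, scored against plate mean and spread of sample wells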;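 further: positive z means more ATP and so rescue of galactose-driven cybrid death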); conditions: complex I mutant cybrid cells, 72 h, stronger effect = higher value
[16] = biological target: ATP-dependent translocase ABCB1 (Homo sapiens) (UniProt P08183); assay: P-glycoprotein substrate transport blockade – cell-based (AID 377; in the data active means fluorescence slope change above about 50%); conditions: MDR1-expressing cells, fluorescent substrate accumulation slope; stronger effect = higher value; concentration not given here
ATP-dependent translocase ABCB1 (Homo sapiens), sequence (P08183 whole entry, looked up): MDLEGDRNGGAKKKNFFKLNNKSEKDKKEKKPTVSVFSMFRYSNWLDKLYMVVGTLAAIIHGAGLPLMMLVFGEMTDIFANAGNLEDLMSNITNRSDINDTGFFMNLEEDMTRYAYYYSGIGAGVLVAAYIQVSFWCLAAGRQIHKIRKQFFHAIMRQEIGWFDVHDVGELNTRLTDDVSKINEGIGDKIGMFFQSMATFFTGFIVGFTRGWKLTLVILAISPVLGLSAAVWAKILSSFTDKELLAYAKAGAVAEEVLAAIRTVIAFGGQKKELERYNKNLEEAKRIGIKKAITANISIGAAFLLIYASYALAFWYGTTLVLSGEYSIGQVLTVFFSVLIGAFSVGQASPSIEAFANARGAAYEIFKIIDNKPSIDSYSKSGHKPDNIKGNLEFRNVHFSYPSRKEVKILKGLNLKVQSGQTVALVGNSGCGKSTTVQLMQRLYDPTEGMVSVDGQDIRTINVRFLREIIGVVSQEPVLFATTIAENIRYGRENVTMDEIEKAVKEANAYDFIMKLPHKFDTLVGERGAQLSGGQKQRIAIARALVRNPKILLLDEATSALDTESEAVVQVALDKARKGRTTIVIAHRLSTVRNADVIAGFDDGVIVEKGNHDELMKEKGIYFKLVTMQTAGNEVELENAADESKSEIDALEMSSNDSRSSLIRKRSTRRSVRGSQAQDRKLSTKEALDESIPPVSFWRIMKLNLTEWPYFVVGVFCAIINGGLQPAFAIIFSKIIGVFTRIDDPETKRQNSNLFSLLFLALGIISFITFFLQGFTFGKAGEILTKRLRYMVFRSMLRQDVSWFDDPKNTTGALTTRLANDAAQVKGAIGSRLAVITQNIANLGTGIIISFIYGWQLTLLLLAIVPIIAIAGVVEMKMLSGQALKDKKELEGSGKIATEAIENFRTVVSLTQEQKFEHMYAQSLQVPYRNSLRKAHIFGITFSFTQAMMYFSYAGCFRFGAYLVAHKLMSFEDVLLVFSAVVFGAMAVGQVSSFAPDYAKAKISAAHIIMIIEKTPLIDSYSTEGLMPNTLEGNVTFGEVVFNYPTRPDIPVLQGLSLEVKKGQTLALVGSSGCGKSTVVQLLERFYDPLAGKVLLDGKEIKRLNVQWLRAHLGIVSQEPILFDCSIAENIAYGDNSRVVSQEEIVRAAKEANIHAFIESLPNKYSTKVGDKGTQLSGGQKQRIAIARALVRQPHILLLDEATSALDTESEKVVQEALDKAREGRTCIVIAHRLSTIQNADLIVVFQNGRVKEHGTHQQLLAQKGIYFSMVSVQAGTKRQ

[17] = compounds altering viability of human ES cells (AID 493140); conditions: human embryonic stem cell survival screen; stronger effect = higher value;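 further: cells exposed to compounds for four days before counting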
[18] = P. berghei load reduction in hepatocytes – cell-based, HepG2, luciferase luminescence, HepG2 viability, primary screen (AID 624349; in the data active means parasite load remaining mostly below about 12%, no sharp cut-off; inactive means mostly above about 10%;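 further: 100% = mean of DMSO negative control wells on the same plate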); conditions: P. berghei liver stage in HepG2, luciferase luminescence, concentration not given here; parasite load remaining: stronger effect = lower value; viability: measured here: HepG2 viability without parasites
[19] = chitosan synthesis blockers in C. neoformans – flow cytometry, Cibacron Brilliant Red staining (AID 1347148); conditions: Cryptococcus neoformans chitosan, stronger effect = lower value; at 10 µM unless noted;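 further: compound exposure lasted three days at 37 degrees C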
[20] = measured here: relative caspase fold change +Dox/-Dox
[21] = measured here: total cells with miR-34 induction, stronger effect = lower value
[22] = measured here: total cells without miR-34 induction

Structure (SMILES): CN=C(N)NCCC[C@H](N)C(=O)O
- activity remaining [1]: 116% (inactive)
- remaining activity [2]: 111% (inactive)

Structure (SMILES): CC(C[N+](C)(C)C)OC(N)=O (centres undefined)
- activity remaining [1]: 116% (inactive)
- remaining activity [2]: 114% (inactive)

Structure (SMILES): COCCOC(=O)C1=C(C)NC(C)=C(C(=O)OC(C)C)C1c1cccc([N+](=O)[O-])c1 (centres undefined)
- activity remaining [1]: 118% (inactive)
- remaining activity [2]: 111% (inactive)

Structure (SMILES): NCCCCN=C(N)N
- activity remaining [1]: 123% (inactive)
- remaining activity [2]: 111% (inactive)

Structure (SMILES): C[N+](C)(C)CCO
- activity remaining [1]: 126% (inactive)
- remaining activity [2]: 112% (inactive)

Structure (SMILES): COC(=O)[C@H]1[C@H]2C[C@@H]3c4[nH]c5cc(OC)ccc5c4CCN3C[C@H]2C[C@@H](OC(=O)c2cc(OC)c(OC)c(OC)c2)[C@@H]1OC
- activity remaining [1]: 109% (inactive)
- remaining activity [2]: 102% (inactive)

Structure (SMILES): COc1cc([C@@H]2c3cc4c(cc3[C@H](O)[C@H]3COC(=O)[C@H]23)OCO4)cc(OC)c1OC
- inhibition [3]: -31.7%
- score [4]: 0.81
- rescue above control [5]: -13.8
- cytochrome c release ratio [6]: 1.06
- inhibition of aggregation [7]: 58.9%
- glutamate uptake change [8]: 21.3%
- inclusion score [9]: 2
- aggregation suppression score [10]: 0.784
- activity remaining [1]: 102% (inactive)
- remaining activity [2]: 124% (inactive)

Structure (SMILES): NC(=O)c1cccc(N)c1
- activity remaining [1]: 121% (inactive)
- remaining activity [2]: 113% (inactive)

Structure (SMILES): CN1C(=O)CC[C@H]1c1cccnc1
- activity remaining [1]: 101% (inactive)
- remaining activity [2]: 122% (inactive)

Structure (SMILES): O=C1CCc2cc(OCCCCc3nnnn3C3CCCCC3)ccc2N1
- activity remaining [1]: 117% (inactive)
- remaining activity [2]: 113% (inactive)

Structure (SMILES): N[C@@H](CC(=O)N1CCn2c(nnc2C(F)(F)F)C1)Cc1cc(F)c(F)cc1F
- activity remaining [1]: 110% (inactive)
- fold change ([11]; stronger effect = lower value, cell number ratio, induced over uninduced): 0.907 (inactive)
- fold change [11, 20]: 5.09
- cell count [11, 21]: 11900
- cell count [11, 22]: 13100

Structure (SMILES): CS(=O)(=O)Nc1ccc([N+](=O)[O-])cc1Oc1ccccc1
- activity remaining [1]: 113% (inactive)
- remaining activity [2]: 117% (inactive)

Structure (SMILES): CC1COc2c(N3CCN(C)CC3)c(F)cc3c(=O)c(C(=O)O)cn1c23 (centres undefined)
- activity remaining [1]: 92.3% (inactive)
- remaining activity [2]: 118% (inactive)

Structure (SMILES): CC(N)C(=O)OC(C)(C)Cc1ccc(Cl)cc1 (centres undefined)
- period change [12]: -0.005 h (inactive)
- inhibition [13]: -4% (inactive)
- fluorescence ratio (interference) [14]: 1 (inactive)
- activity remaining [1]: 86.1% (inactive)
- remaining activity [2]: 119% (inactive)
- fold change ([11]; stronger effect = lower value): 1.02 (inactive)
- fold change [11, 20]: 1.79
- cell count [11, 21]: 10500
- cell count [11, 22]: 10300
- z-score [15]: -0.85 (inactive)

Structure (SMILES): c1ccc2c(c1)CCCC2C1=NCCN1 (centres undefined)
- activity remaining [1]: 110% (inactive)
- remaining activity [2]: 102% (inactive)

Structure (SMILES): CC(C)(C(=O)O)c1ccc(C(O)CCCN2CCC(C(O)(c3ccccc3)c3ccccc3)CC2)cc1 (centres undefined)
- activity remaining [1]: 113% (inactive)
- remaining activity [2]: 107% (inactive)

Structure (SMILES): COc1ccc(CCn2nnnc2C2(c3ccc(C)cc3)CC2)cc1
- remaining activity [2]: 115% (inactive)

Structure (SMILES): CO/N=C(\C(=O)N[C@@H]1C(=O)N2C(C(=O)O)=C(COC(C)=O)CS[C@H]12)c1csc(N)n1 (stereo in doubt)
- remaining activity [2]: 123% (inactive)

Structure (SMILES): OCCN1CCN(CCCN2c3ccccc3C=Cc3ccccc32)CC1
- remaining activity [2]: 117% (inactive)

Structure (SMILES): O=C(O)P(=O)(O)O
- fluorescence slope change [16]: 95.2% (active)
- activity remaining [1]: 112% (inactive)

Structure (SMILES): C[C@@H]1CC[C@H]2[C@@H](C)C(=O)O[C@@H]3OC4(C)CC[C@@H]1[C@]32OO4
- inhibition [3]: 18.8%
- score [4]: 0.49
- rescue above control [5]: 21.4
- cytochrome c release ratio [6]: 1.15
- inhibition of aggregation [7]: 79.2%
- glutamate uptake change [8]: 20.6%
- inclusion score [9]: 2
- aggregation suppression score [10]: 0.15
- survival [17]: 4.67 (inactive)
- parasite load remaining [18]: 71.2% (inactive)
- viability [18]: 72.2%
- activity remaining [1]: 86.3% (inactive)

Structure (SMILES): O=C1N(c2ccccc2)c2ccccc2C1(Cc1ccncc1)Cc1ccncc1
- remaining activity [2]: 114% (inactive)

Structure (SMILES): CC(=O)C1=C(O)C2C3c4c[nH]c5cccc(c45)CC3C(C)(C)N2C1=O (centres undefined)
- inhibition [3]: -21.2%
- score [4]: -0.21
- rescue above control [5]: 9.72
- cytochrome c release ratio [6]: 1.1
- inhibition of aggregation [7]: -15.2%
- glutamate uptake change [8]: 28.8%
- aggregation suppression score [10]: 0.0191
- activity remaining [1]: 102% (inactive)
- fold fluorescence [19]: 4.14 [at 148.6 µM] (inactive)

Structure (SMILES): C[C@@H]1CC[C@@]2(NC1)O[C@H]1C[C@H]3C4CC=C5C[C@@H](O)CC[C@]5(C)C4CC[C@]3(C)C1[C@@H]2C (some centres undefined)
- parasite load remaining [18]: 57% (inactive)
- viability [18]: 93.1%
- activity remaining [1]: 118% (inactive)

Structure (SMILES): CCn1c(=O)[nH]c2cc(Cl)c(Cl)cc21
- remaining activity [2]: 98.7% (inactive)

Structure (SMILES): CC(C)NC[C@H](O)COc1cccc2ccccc12
- remaining activity [2]: 92.7% (inactive)

Structure (SMILES): Nc1ccc(CCNc2ncnc3c2ncn3C2OC(CO)C(O)C2O)cc1 (centres undefined)
- remaining activity [2]: 124% (inactive)
